Reference: PubChem BioAssay (NCATS)
Where “and” joins values, the source holds several entries; their conditions need not be identical. Equal values may be shown once. Inconclusive results are not listed. Calls of active or inactive are those of the source. The call rests on the fitted dose curve; in most records, active means well fitted cell-killing curve with a large enough effect; inconclusive means small, poorly fitted or top-dose-only effect, or effect the other way; inactive means no such curve, though single readings can be large or run the other way.

Assay: Viability qHTS for spleen associated tyrosine kinase inhibitor (SYKi) naive MV4-11 cells (AID 1963823); further: nearly all actives have a fitted effect of over 40% in size
Conditions: MV4-11 AML viability, CellTiter-Glo luminescence, 72 h; series mostly up to 45 µM; viability (% of control): at the top concentration
Description: Department of Medicine, Hematology/Oncology
University Hospital Frankfurt, Germany.
Trials have shown promising clinical activity of the selective SYK inhibitor entospletinib in patients with high expressing HOXA9/MEIS1 acute leukemias. As the development of resistance mechanisms is a common problem in the use of targeted drugs, we performed a chemical library screen to identify drug sensitivities in SYK inhibitor resistant AML cells. […] Glucocorticoids are potent immunosuppressants which work in part by inhibiting the transcription of cytokine genes.
Described herein is a viability screen to look for activity in the SYK inhibitor naive cell line against four NCATS compound libraries (MIPE 5.0, NPC, NPACT, and Kinase) totaling 11372 compounds. Active hits were reacquired for confirmation and further secondary assay testing.
SEQUENCE No. (e.g., 1, 2, 3, etc.); […] (e.g., Cells, Incubation, Reagent, etc.); VALUE; DESCRIPTION.
1; Media; 2uL; white, solid-bottom Corning assay plate.
2; Compounds; 23nL; Echo acoustic dispenser.
3; Cell; 5uL; 500 cells per well.
4: Incubation; 72hr; 37 C, 5% CO2, 95% humidity.
5; Reagent; 3uL; CellTiter-Glo reagent (Promega).
6; Incubation; 10min; room temperature.
7; Detection; Luminescence; ViewLux plate reader (PerkinElmer).
NOTES (numbers refer to Sequence numbers above
1. Quantitative high-throughput screening (qHTS) of small molecule compounds was conducted on naive SYKi MV4-11 cell line.
2. Twenty-three nanoliter of small molecule compounds were added to each assay plates using the Echo acoustic dispenser (Beckman Coulter).
3. Cells were seeded into the assay plates at a final density of 500 cells in 5uL of media per well using the Multi-drop Combi dispenser.
4. Plates were covered with stainless steel gasketed lids and incubated for 72 hours at standard cell culture conditions.
5. Viability was assessed by adding 3uL of CellTiter-Glo detection reagent (Promega).
6. Plates were covered with gasket lids and incubated for 10 minutes at room temperature.
7. Luminescence was measured on a ViewLux plate reader (PerkinElmer).
Potency means the concentration at half of the fitted maximal effect.

**Q.** With `CC(=O)OC[C@H]1O[C@@H](n2ncc(=O)[nH]c2=O)[C@H](OC(C)=O)[C@@H]1OC(C)=O` as the molecule, how does the “viability (% of control)” value read?
**A.** 106% (inactive)

**Q.** For `NC(=O)N1CCC(CC(=O)N2CCC([C@H]3c4ncc(Br)cc4CCc4cc(Cl)cc(Br)c43)CC2)CC1`, which Potency is on record?
**A.** 5.9 µM (active)

**Q.** With `CCn1c(=O)c2cc(C(N)=O)c(N)nc2n(C2CC2)c1=O` as the molecule, how does the “viability (% of control)” value read?
**A.** 77.1% (inactive)

**Q.** For `O=C(O)CCCC[C@@H]1SC[C@@H]2NC(=O)N[C@@H]21`, which “viability (% of control)” value is on record?
**A.** 93.4% (inactive)

**Q.** With `CCC[C@@H]1C[C@@H](C(=O)N[C@@H]([C@H]2O[C@H](SC)[C@H](O)[C@@H](O)[C@H]2O)[C@H](C)Cl)N(C)C1` as the molecule, how does the “viability (% of control)” value read?
**A.** 77.6% (inactive)

**Q.** For `Nc1[nH]c(=O)ncc1F`, which Potency is on record?
**A.** inactive

**Q.** Which “viability (% of control)” value does the source give for `C/C1=C\[C@H]2OC(=O)[C@@H](C)[C@@H]2CC/C(C(=O)O)=C/CC1` here?
**A.** 60% (inactive)

**Q.** Which Potency does the source give for `Cc1noc(-c2ccc(-c3ccc(C4(C(=O)O)CC4)cc3)cc2)c1NC(=O)O[C@H](C)c1ccccc1` here?
**A.** 16.6 µM (active)

**Q.** With `Cc1ccc(C(=O)c2cc(O)c(O)c([N+](=O)[O-])c2)cc1` as the molecule, how does the Potency read?
**A.** 20.9 µM (active)

**Q.** With `CCCCOCCOC(=O)c1cccnc1` as the molecule, how does the “viability (% of control)” value read?
**A.** 59.4% (inactive)

**Q.** For `C=CC(C)(CCC=C(C)C)O[C@@H]1O[C@H](CO)[C@@H](O)[C@H](O)[C@H]1O` (stereo not given in full), which “viability (% of control)” value is on record?
**A.** 91.6% (inactive)

**Q.** With `COc1cc2ncnc(Sc3nnc(C)s3)c2cc1OC` as the molecule, how does the Potency read?
**A.** 0.82 µM (active)

**Q.** With `COc1ccc(CC(NC(C)=O)C(=O)O)cc1` (stereo not given) as the molecule, how does the “viability (% of control)” value read?
**A.** 97.3% (inactive)

**Q.** For `CCc1cc(C(N)=S)ccn1`, which Potency is on record?
**A.** inactive

**Q.** Which “viability (% of control)” value does the source give for `COC(=O)C1(O)C(OC(C)=O)CCC2C3(CC(c4ccoc4)OC3=O)C(C)=CCC21C(=O)OC` (stereo not given) here?
**A.** 84.5% [at 17.3 µM] (inactive)

**Q.** For `CC(=O)O[C@@H]1[C@@H](CO)O[C@@](CO)(O[C@H]2O[C@H](COC(=O)/C=C/c3ccccc3)[C@@H](O)[C@H](O)[C@H]2O)[C@H]1O`, which “viability (% of control)” value is on record?
**A.** 15.5% [at 17.3 µM] (inactive)

**Q.** With `CCc1cccc(CC)c1-n1c(C=C(C)C)c(C(=O)N2CCNCC2)cc(-c2nc(-c3ccc(C(F)(F)F)cc3)cs2)c1=O` as the molecule, how does the “viability (% of control)” value read?
**A.** 5.92% [at 17.3 µM] (inactive)

**Q.** For `COc1cccc(OCCCN)c1-c1cc(Nc2cnc(C#N)cn2)n[nH]1`, which Potency is on record?
**A.** 14.6 nM (active) and 5.9 nM (active)

**Q.** Which Potency does the source give for `C/C=C/C=C/C=C/C(=O)O[C@@H]1C=C(CO)[C@](O)(CO)[C@@]2(C)CCCC(C)(C)[C@H]12` here?
**A.** 16.1 µM (active)

**Q.** Which Potency does the source give for `COc1ccc(C2CC(c3ccccc3)=NN2c2ccc(S(N)(=O)=O)cc2)cc1` (stereo not given) here?
**A.** 20.9 µM (active)

**Q.** For `CC1CCC2(O1)C(C)(C)CC(O[C@@H]1O[C@H](CO[C@@H]3OC[C@](O)(CO)[C@H]3O)[C@@H](O)[C@H](O)[C@H]1O)CC2(C)O` (stereo not given in full), which “viability (% of control)” value is on record?
**A.** 88% [at 17.3 µM] (inactive)

**Q.** Which “viability (% of control)” value does the source give for `C[N+]1(C)CCC(=C(c2ccccc2)c2ccccc2)CC1` here?
**A.** 70% (inactive)

**Q.** For `CN1[C@@H]2CC[C@H]1CC(OC(=O)c1c[nH]c3ccccc13)C2` (stereo not given in full), which Potency is on record?
**A.** inactive

**Q.** For `C#Cc1cccc(Nc2nc3cc(C(=O)O)ccc3c3cncnc23)c1`, which Potency is on record?
**A.** 5.17 µM (active)

**Q.** For `COc1cc(C)c(Cc2cnc(N)nc2N)cc1OC`, which “viability (% of control)” value is on record?
**A.** 81.1% (inactive)

**Q.** With `COc1cc2c(Oc3ccc4[nH]c(C)cc4c3F)ncnc2cc1OCCCN1CCCC1` as the molecule, how does the Potency read?
**A.** 13 µM (active) and 3.32 µM (active)

**Q.** For `Nc1nc(Cl)nc2c1ncn2[C@@H]1O[C@H](CO)[C@@H](O)[C@@H]1F`, which Potency is on record?
**A.** 106 nM (active) and 263 nM (active)

**Q.** For `C[C@@H]1O[C@@H](O[C@H]2[C@H](O[C@H]3[C@H](O[C@H]4CC[C@@]5(C)C(CC[C@]6(C)C5CC=C5[C@@H]7CC(C)(C)C[C@@H](O)[C@]7(C)CC[C@]56C)[C@@]4(C)CO)O[C@H](C(=O)O)[C@@H](O)[C@@H]3O)O[C@H](C(=O)O)[C@H](O)[C@@H]2O)[C@H](O)[C@H](O)[C@H]1O` (stereo not given in full), which viability (% of control) is on record?
**A.** 83.8% [at 9.25 µM] (inactive)

**Q.** Which “viability (% of control)” value does the source give for `CNc1cccc(CCOc2ccc3c(c2)CN(CC(F)(F)F)C(=O)[C@H](CC(=O)O)C3)n1` here?
**A.** 60.2% (inactive)

**Q.** Which viability (% of control) does the source give for `CC1(C(=O)O)CC[C@]2(C(=O)OC3OC(CO)C(O)C(O)C3O)CC[C@]3(C)C(=CCC4[C@@]5(C)CC[C@H](OC6OCC(O)C(O)C6OC6OC(CO)C(O)C(O)C6O)C(C)(C)C5CC[C@]43C)C2C1` (stereo not given in full) here?
**A.** 68.3% [at 9.25 µM] (inactive)

**Q.** With `Cc1c(CN2CCC(Nc3ncnc4sc(CC(F)(F)F)cc34)CC2)ccc2c1cc(C#N)n2Cc1cn[nH]c1` as the molecule, how does the Potency read?
**A.** 0.525 µM (active)

**Q.** For `CC(C)(O)C1CC=C(C(=O)OCC2OC(Oc3c(O)cc(C(=O)O)cc3O)C(O)C(O)C2O)CC1` (stereo not given), which “viability (% of control)” value is on record?
**A.** 92% [at 17.3 µM] (inactive)

**Q.** Which “viability (% of control)” value does the source give for `C[C@H](NC(=O)CCc1nc2ccccc2c(=O)[nH]1)c1ccccc1` here?
**A.** 63.7% (inactive)

**Q.** Which Potency does the source give for `O=C1[C@H](CC[C@H](O)c2ccc(F)cc2)[C@@H](c2ccc(O)cc2)N1c1ccc(F)cc1` here?
**A.** 20.6 µM (active) and 20.9 µM (active)

**Q.** With `COCc1c(Cl)ccc2c1CC[C@H]2c1ncc[nH]1` as the molecule, how does the “viability (% of control)” value read?
**A.** 60.6% (inactive)

**Q.** With `C=C1C(=O)O[C@@H]2CC(C)=C([C@@H](C)CCCOC(C)=O)[C@@H](O)[C@H]12` as the molecule, how does the “viability (% of control)” value read?
**A.** 71.7% (inactive)

**Q.** For `C=CC(C)(C)c1[nH]c2ccccc2c1C1=C(O)C(=O)C(c2c[nH]c3c(CC=C(C)C)cccc23)=C(O)C1=O`, which Potency is on record?
**A.** 18.4 µM (active)

**Q.** For `CC(C)C[C@H](NC(=O)CNC(=O)OCc1ccccc1)C(=O)N[C@@H](Cc1ccccc1)C(=O)CCl`, which Potency is on record?
**A.** 18.4 µM (active)

**Q.** For `COc1cc(O)c2c(c1)C1=CC(O)C(O)CC1(C)OC2=O` (stereo not given), which “viability (% of control)” value is on record?
**A.** 75.1% (inactive)

**Q.** Which Potency does the source give for `Cc1ccc(-c2c(C(=O)CF)n(CCCO)c3ncnc(N)c23)cc1` here?
**A.** 3.66 µM (active)
